Compound activity as filed in PubChem.
Compounds with a hit are over-represented: about 1.8% of the library has one in this group of screens.
Mot1-301 SUMO: SUMOylation pathway inhibition by Mot1-301 growth rescue. 1% of 320,000 active. AID 2716. S. cerevisiae Mot1-301 growth rescue, ATP luminescence, 38.5C; percent above DMSO median, 100 means doubled. growth rescue, % at 18.8 µM;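 active means every valid replicate shows activation above 250% relative to neutral control wells; inactive means the rest, any valid replicate at or below 250%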;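 further: OY570 slx delta 5 strain wells were the positive control but not used for scaling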
aDG glyco up: increases alpha dystroglycan glycosylation. Pro5-aDG cells, alpha-DG glycosylation AlphaScreen (IIH6); 0% Pro5, 100% B10-LARGE cell signal. activation, % at 10 µM. 0.22% of 360,000 active. AID 624168;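 active means activation of at least 8% versus controls, or a plate z-score of at least 8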;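 further: Pro5 are CHO cells carrying HIG-tagged alpha-DG that lacks glycosylation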
ARNT-TACC3 inh: ARNT/TACC3 interaction disruption | Q9Y6A5 | AlphaScreen His-ARNT PAS-B/GST-TACC3 binding, luminescence; TACC3 fragment carries E629A point mutation | inhibition, % at 9.99 µM | 0.66% of 390,000 active;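 active means mean inhibition of replicates at least 50% and at least half of replicates each reaching 50%; inconclusive means half or more replicates reach 50% but mean below 50%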;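 further: 0% = complete ARNT plus TACC3 wells and 100% = ARNT alone without TACC3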
AI-2 QS mod: modulators of Vibrio harveyi AI-2 quorum sensing system. Vibrio harveyi JMH597 AI-2 luminescence/OD600 ratio, 9 h; active compounds read low; strain lacks LuxN and CqsS sensors; 0 = neutral-control median. activity change, % at 7.5 µM. 0.4% of 300,000 active; in the data active means activity change below about -75%, passing the limit was not always enough; inconclusive means no clear call, values can overlap the other calls;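 further: luminescence divided by OD600 gain over 9 h not by final OD600 alone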
Bfl-1 A1 inh: inhibitors of the anti-apoptotic protein A1, read as caspase activation; MEF A1-2A-BIM cells, Caspase-Glo 3/7 luminescence, 3 h; percent of clofoctol response, vehicle zero; caspase activation, % (no concentration beside the values); 0.066% of 330,000 active; AID 2462;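 active means over half of replicate activation scores above 10%, or exactly half above 10 with the replicate mean above 10; inconclusive means replicate mean below 10 yet half the replicates above 10; inactive means over half of replicates below 10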
* marks the source's active call; other numbers are inactive results; ? = inconclusive; / = no result shown; + = active, no number.

SMILES	Mot1-301 SUMO	aDG glyco up	ARNT-TACC3 inh	AI-2 QS mod	Bfl-1 A1 inh
COc1ccc(NC(=O)CN(C)C(=O)c2c(-c3c(F)cccc3Cl)noc2C)cc1	688*	0	4	1	1
CCCNC(=O)N(C)C[C@@H]1Oc2cc(C#Cc3cccc(F)c3)ccc2S(=O)(=O)N([C@@H](C)CO)C[C@H]1C	/	/	-8	/	/
CCN(CC)C1CC(=O)N(c2cccc(C)c2)C1=O (stereo unspecified)	285*	/	/	26	0
COc1ccc(NC(=O)c2cccn(CC=C(C)C)c2=O)cc1	331*	0	-5	-3	0
COc1ccccc1-c1cc(C(F)(F)F)nc(S(=O)(=O)CCCC(=O)NC(C)C)n1	37	-1	0	0	8.5*
Cc1ccc2[nH]cc(CCNC(=O)c3ccc4c(c3)OCO4)c2c1	23	0	-15	-80*	0
C[C@@H]1CN([C@@H](C)CO)C(=O)Cc2cc(NC(=O)Nc3cccc4ccccc34)ccc2O[C@@H]1CN(C)Cc1ccc(C(=O)O)cc1	/	/	+	/	/
COc1ccccc1CNCc1ccc(C)cc1	-18	0	-3	-5	-1
COc1ccc2[nH]c3c(=O)n4c(nc3c2c1)SCC4	-4	0	0	11	1
COc1ccccc1Nc1nc(N)nc(CN2CCCCCC2)n1	-4	0	89*	34	0
Brc1ccc(-c2nn3c(-c4ccccn4)nnc3s2)o1	124	0	68*	27	0
CC(C)n1cc(CNC(=O)C2CCC(=O)N(Cc3ccccc3F)C2)cn1 (stereo unspecified)	324*	0	2	21	-1
CC(C)(C)NC(=O)CCN(/N=C/c1ccncc1)C1=NS(=O)(=O)c2ccccc21	-5	0	63*	36	2
Cc1ccc(S(=O)(=O)N2CCCOC2CNC(=O)C(=O)NCCCn2ccnc2)cc1 (stereo unspecified)	81	0	78*	12	1
CCC1(c2ccc(F)cc2)NC(=O)N(CC(=O)NCc2ccc(C)cc2)C1=O (stereo unspecified)	9	0	6	-78*	0
O=C(COC(=O)c1ccccc1NCCO)NCCC1=CCCCC1	94	0	-6	29	-1
N/C(=N\OS(=O)(=O)c1ccc2ccccc2c1)c1ccccn1	/	0	59*	/	/
COCC(=O)N1CCCC(C(=O)c2ccc(Oc3ccccc3)cc2)C1 (stereo unspecified)	-17	0	-9	37	0
N#C/C(=C\c1ccc([N+](=O)[O-])o1)C(=O)Nc1ccc(F)cc1	323*	0	14	12	2
COc1ccc(NC(=S)NCCCn2ccnc2)cc1	50	0	+	18	0
Cc1cn([C@H]2C[C@H](O)[C@@H](CNCc3ccc4ncccc4c3)O2)c(=O)[nH]c1=O	/	0	/	/	/
CCn1c(SCC(=O)N(C)c2ccccc2)nc2c([nH]c3ccccc32)c1=O	9	0	-4	6	0
Cc1ncc(CO)c(/C=N/NC(=S)Nc2ccc(Cl)c(Cl)c2)c1O	-20	0	/	-210*	0
COCCOCC(O)CN1CCN(c2ccccc2)CC1 (stereo unspecified)	33	0	/	13	-1
COc1cccc(CN2CCC(n3nccc3NC(=O)C3CC3)CC2)c1	-15	0	-6	19	0
SMILES	Mot1-301 SUMO	aDG glyco up	ARNT-TACC3 inh	AI-2 QS mod	Bfl-1 A1 inh
COCC(=O)N(C)C[C@H]1[C@H](c2ccccc2)[C@@H](CO)N1C(=O)Cc1cccnc1	/	/	-5	/	/
O=C(NCCCn1ccnc1)Nc1cccc(Cl)c1	0	0	61*	22	0
Cc1ccc(C(NC(=O)c2ccccc2)C(Cl)Cl)cc1 (stereo unspecified)	20	1	-3	17	0
Cc1ccccc1C(=O)/C(C#N)=N/Nc1c(C)n(C)n(-c2ccccc2)c1=O	-16	1	57*	57	0
CCc1nc2ccc(C(=O)N(C)CCCN(C)C)cn2c1N(C)C(=O)C1CCCCC1	/	0	/	/	/
CC(C)C[C@H](N)C(=O)N1CCC(C(=O)N[C@H](C(=O)NC(C)c2ccccc2)C(C)C)CC1 (stereo partly specified)	788*	0	-9	6	1
COc1ccc(NC(=O)N(C)C[C@@H]2OCCCC[C@@H](C)Oc3ccc(NS(=O)(=O)c4ccc(OC)cc4)cc3C(=O)N([C@@H](C)CO)C[C@H]2C)cc1	/	/	24*	/	/
O=C(CCc1ccccc1)c1c(O)cc(O)cc1O	-3	0	1	-81*	-2
O=C(O)c1ccccc1-c1ccccc1C(=O)Nc1ccc2oc(=O)c3ccccc3c2c1	/	0	/	/	/
COc1ccc(C(=O)CCc2ccccc2)c(O)c1	-6	0	2	-70	-1
Cc1ccc(C2(c3ccc(C)cc3)CC2C(=O)Nc2ccc([N+](=O)[O-])cc2O)cc1 (stereo unspecified)	-8	0	12	43	27*
O=S(=O)(c1cccs1)N1CN(CC2CCCO2)c2nc3ccccc3nc21 (stereo unspecified)	-3	0	6	12	-1
Oc1c(CN2CCCCC2)ccc2cccnc12	/	0	89*	/	/
O=C(O)Cn1cc(/C=N/NC(=O)c2cc3cc(Br)ccc3o2)c2ccccc21	+	0	19	19	0
CCN(CC(=O)NCc1ccc(Cl)cc1)C(=O)/C=C/c1ccccc1	3	0	0	46	0
CCCCN(C(=O)C1CCN(C(=O)c2ccccc2C)CC1)c1c(N)n(CC(C)C)c(=O)[nH]c1=O	/	0	12	/	/
COc1ccc(-n2nnnc2S(=O)(=O)CC(=O)N2CCCCC2)cc1	486*	0	-16	/	1
Cc1ccc(S(=O)(=O)N2CCOCC2)cc1C(=O)Nc1nc(-c2ccccn2)cs1	1	2	75*	/	-2
COc1ccc(N2CCN(CC(O)COc3ccc([N+](=O)[O-])cc3)CC2)cc1 (stereo unspecified)	17	0	/	27	0
Cc1cc(O)c(C(C[N+](=O)[O-])c2ccc(Cl)cc2)c(=O)o1 (stereo unspecified)	-5	0	/	23	0
O=C(N/N=C/c1ccccn1)c1cccc(S(=O)(=O)Nc2ccccc2Cl)c1	164	0	65*	61	0
O=C(c1ccc(-c2cc(O)c3ncccc3c2)cc1)N1CCNCC1	162	0	66*	/	1
O=C(Oc1ccc(Cl)c2cccnc12)N1CCOCC1	20	0	4	21	0
CCOC(=O)c1ccc(NC(=O)c2nn(CC)cc2Br)cc1	349*	0	/	26	-2
CN(CC(=O)Nc1ccncc1)S(=O)(=O)c1ccc(Br)cc1	12	1	22	21	1
COc1ccc(/C=N\Nc2ccc([N+](=O)[O-])cc2[N+](=O)[O-])c(C(=O)O)c1OC	8	0	11	22	1
